In PubChem BioAssay (NCI):
The panel holds about 79,000 compounds, 15% with a hit somewhere; the sample as a whole holds those more often. Active and inactive are the calls of the source. Cut-off read from the data, not from the text of the source: active = growth inhibition above about 70%; inactive = the rest.

Legend:
[1] = NCI Yeast Anticancer Drug Screen. Data for the rad50 strain (AID 155);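 note: 0% = growth of vehicle-only cultures of the same strain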; settings: S. cerevisiae rad50 strain growth inhibition, stronger effect = higher value
Outline: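 Compounds were tested on a yeast strain with an engineered DNA damage repair alteration; the reported value is growth inhibition normalised to vehicle treatment.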

[2] = NCI Yeast Anticancer Drug Screen. Data for the mec2-1 strain (AID 157); settings: S. cerevisiae mec2-1 strain, stronger effect = higher value
Outline: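 Test agents were screened against the mec2-1 yeast strain, with defined DNA repair or cell cycle alteration. Growth was scored as inhibition against vehicle-only controls.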

[3] = NCI Yeast Anticancer Drug Screen. Data for the sgs1 mgt1 strain (AID 161);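 note: 0% = growth of cultures given vehicle only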; settings: S. cerevisiae sgs1 mgt1 strain, stronger effect = higher value
Outline: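 Mutant yeast exposed to compound; growth scored against vehicle-only wells.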

[4] = NCI Yeast Anticancer Drug Screen. Data for the cln2 rad14 strain (AID 165);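 note: 0% = growth equal to vehicle treated cultures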; settings: S. cerevisiae cln2 rad14 strain, stronger effect = higher value
Outline: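 Growth of compound-exposed yeast (cln2 rad14 genotype) measured and expressed as inhibition relative to vehicle.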

[5] = NCI Yeast Anticancer Drug Screen. Data for the bub3 strain (AID 167); settings: S. cerevisiae bub3 mutant strain, stronger effect = higher value
Outline: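 Growth of a checkpoint-deficient yeast mutant is measured after compound exposure. Values represent inhibition relative to vehicle.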

[6] = NCI Yeast Anticancer Drug Screen. Data for the mlh1 rad18 strain (AID 175); settings: S. cerevisiae mlh1 rad18 strain growth inhibition, stronger effect = higher value
Outline: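 In this whole-cell yeast screen, a strain with altered DNA damage repair is challenged with compound, and its growth is measured against matched vehicle-treated controls.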

[7] = at 5.0 µM (retest, dose inferred, filed as 0.5)
[8] = at 50.0 µM (retest, dose inferred, filed as 5.0)

Measured: growth inhibition

Cc1cccc2ccc3cc(CC(=O)O)c4cccc(C)c4c3c12
active: [1]; [8] 99% | [1]; at 50.0 µM 99.7% | [2]; [8] 99% | [2]; at 50.0 µM 99.8% | [3]; [8] 99% | [3]; at 50.0 µM 99.8% | [4]; [8] 99% | [4]; at 50.0 µM 99.5% | [5]; [8] 99% | [5]; at 50.0 µM 99.8% | [6]; [8] 99% | [6]; at 50.0 µM 99.7%
inactive: [1]; [7] 45% | [2]; [7] 33% | [3]; [7] 42% | [4]; [7] 33% | [5]; [7] 32% | [6]; [7] 36%

CCCCCCCCC1N(C)CCCN1C
inactive: [1]; [7] -76% | [2]; [7] -51% | [3]; [7] -37% | [3]; at 50.0 µM 49% | [4]; [7] -56% | [5]; [7] -52% | [6]; [7] -102%
active: [1]; [8] 97% | [1]; at 50.0 µM 99.5% | [2]; [8] 98% | [2]; at 50.0 µM 99.6% | [3]; [8] 98% | [4]; [8] 98% | [4]; at 50.0 µM 98.3% | [5]; [8] 98% | [5]; at 50.0 µM 99% | [6]; [8] 98% | [6]; at 50.0 µM 99.5%

CC(=O)Nc1nc(Cl)c2ncn(C3CC(OC(=O)c4ccc(C)cc4)C(COC(=O)c4ccc(C)cc4)O3)c2n1 (stereo not given)
inactive: [1]; [7] -3% | [1]; [8] 0% | [1]; at 50.0 µM 53.1% | [2]; [7] 0% | [2]; [8] 6% | [2]; at 50.0 µM 27.4% | [3]; [7] 57% | [3]; [8] 3% | [3]; at 50.0 µM 60.1% | [4]; [7] -2% | [4]; [8] 0% | [4]; at 50.0 µM 63.4% | [5]; [7] 0% | [5]; [8] -2% | [5]; at 50.0 µM 33.2% | [6]; [7] -20% | [6]; [8] 0% | [6]; at 50.0 µM 48.6%

CCN(CCCOc1ccccc1)CCN(CC)CCCOc1ccccc1
active: [4]; at 50.0 µM 73.2%
inactive: [1]; [7] 1% | [1]; [8] 13% | [1]; at 50.0 µM 34.5% | [2]; [7] 19% | [2]; [8] 38% | [2]; at 50.0 µM 33.2% | [3]; [7] 1% | [3]; [8] 59% | [3]; at 50.0 µM 60.9% | [4]; [7] 0% | [4]; [8] 11% | [5]; [7] 2% | [5]; [8] 14% | [5]; at 50.0 µM 42% | [6]; [7] 15% | [6]; [8] 44% | [6]; at 50.0 µM 35.6%

COc1cc(C=Nc2ccc(Cl)cc2)ccc1OC(=O)c1ccccc1
inactive: [1]; [7] 6% | [1]; [8] -8% | [1]; at 50.0 µM 18% | [2]; [7] -6% | [2]; [8] -5% | [2]; at 50.0 µM -37% | [3]; [7] -2% | [3]; [8] -1% | [3]; at 50.0 µM -3.8% | [4]; [7] 26% | [4]; [8] 21% | [4]; at 50.0 µM 7.55% | [5]; [7] 27% | [5]; [8] 30% | [5]; at 50.0 µM -6.5% | [6]; [7] 3% | [6]; [8] -18% | [6]; at 50.0 µM 11.1%
